# Compounds with a hit are over-represented: about 19% of the library has one in this group of screens.
# TDP1 cell noCPT – qHTS for Inhibitors of human tyrosyl-DNA phosphodiesterase 1 (TDP1): qHTS in cells in absence of CPT; DT40 Tdp1-/- hTDP1 cells, no CPT, ATP luminescence, 48 h; Potency, µM (top dose mostly 46.2 µM), inactives show at the top dose activity change, negative = growth inhibition, usual class: inhibitors; 420,000 tested, 15% active; AID 686978, 2013; note: nearly all actives have a fitted effect of over 55% in size
#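 Camptothecin absent (DMSO only). Human TDP1-complemented DT40 knockout cells, 400 cells/well, 37 °C for minimum 48 hr; ATP measured via CellTiter-Glo, 30 min dark incubation, luminescence.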
# TDP1 inh – qHTS Assay for Inhibitors of Tyrosyl-DNA Phosphodiesterase (TDP1). 350,000 tested, 0.28% active. Potency, µM (series often up to 130 µM), inactives show at the highest dose activity change, negative = inhibition, usual class: inhibitors. recombinant TDP1, AlphaScreen DNA substrate cleavage. Tyrosyl-DNA phosphodiesterase 1 (Homo sapiens), Q9NUW8; note: nearly all actives have a fitted effect of over 40% in size
# Target sequence (Q9NUW8 whole entry, looked up): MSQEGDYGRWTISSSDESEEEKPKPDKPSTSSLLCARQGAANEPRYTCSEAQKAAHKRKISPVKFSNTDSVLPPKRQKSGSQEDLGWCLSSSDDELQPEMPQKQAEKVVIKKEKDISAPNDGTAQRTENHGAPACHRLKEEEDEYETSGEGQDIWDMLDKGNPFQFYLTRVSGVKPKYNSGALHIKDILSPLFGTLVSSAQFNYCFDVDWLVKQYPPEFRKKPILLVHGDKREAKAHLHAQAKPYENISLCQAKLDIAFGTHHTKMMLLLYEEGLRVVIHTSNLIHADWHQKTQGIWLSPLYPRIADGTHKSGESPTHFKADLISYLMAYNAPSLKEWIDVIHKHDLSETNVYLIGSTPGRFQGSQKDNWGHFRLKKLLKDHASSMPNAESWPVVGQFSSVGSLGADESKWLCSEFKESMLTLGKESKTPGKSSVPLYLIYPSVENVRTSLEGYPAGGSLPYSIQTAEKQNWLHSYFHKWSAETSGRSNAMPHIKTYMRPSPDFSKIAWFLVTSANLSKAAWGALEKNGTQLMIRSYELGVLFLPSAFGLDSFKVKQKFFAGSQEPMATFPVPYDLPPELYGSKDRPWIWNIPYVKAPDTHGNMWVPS
#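 Signal: AlphaScreen proximity between streptavidin donor and anti-FITC acceptor beads on intact substrate. Reaction: Tdp1 1 nM, substrate 15 nM final, 5 min RT after 15 min compound preincubation.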
# DT40 TDP1 CPT – qHTS for Inhibitors of human tyrosyl-DNA phosphodiesterase 1 (TDP1): qHTS in cells in presence of CPT; chicken DT40 Tdp1-/-;hTDP1 cells + 20 nM CPT, ATP luminescence, 48 h; Potency, µM (doses to about 46.2 µM), without a hit: top-dose activity change, negative = growth inhibition, usual class: inhibitors; 420,000 tested, 12% active; note: nearly all actives have a fitted effect of over 55% in size
#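 Chicken DT40 Tdp1-/- cells stably complemented with human TDP1 were seeded at 400 cells/well in medium containing 20 nM camptothecin, exposed to pin-transferred compounds, and grown at 37 °C for at least 48 hr. Viability was read as ATP luminescence.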
# Gal4-VP16 FLuc – VP16 counterscreen qHTS for inhibitors of ROR gamma transcriptional activity. Potency, µM (top dose mostly 53.6 µM), for the others: at the top dose activity, negative = inhibition, hits mostly inhibitors. Drosophila S2 Gal4-VP16 UAS-luciferase, luminescence, 20 h. AID 2546, 2010. 310,000 tested, 3.5% active;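 note: Gal4-VP16 expression switched on by copper sulfate through the metallothionein promoter; nearly all actives have a fitted effect of over 50% in size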
# RORg inh – qHTS for inhibitors of ROR gamma transcriptional activity. Nuclear receptor ROR-gamma (Mus musculus), P51450. AID 2551, 2010. Potency, µM (doses to about 53.6 µM), for inactives: at the top dose activity change, negative = inhibition, actives largely listed as inhibitors. 310,000 tested, 5.4% active. Drosophila S2 Gal4-RORgamma UAS-luciferase reporter, 20 h; note: nearly all actives have a fitted effect of over 60% in size
#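 Schneider cells (Drosophila), stable Gal4 DBD–ROR gamma + UAS-luc; 1 hr cmpd preincubation; Cu2+ induction 700 uM final; 20 hr ambient; luminescence.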
# Active calls of the source: *; ? = inconclusive; . = no result given; ! = not confirmed by another sample; [ ] = remark or other dose. Calls come from the whole dose curve; as a rule, active = well fitted curve in the direction sought with a large enough effect; inconclusive = small, poorly fitted or top-dose-only effect, or another doubt; inactive = no such curve, though single readings can be large; an effect the other way counts as inactive or inconclusive. % is set by controls: 0 for no effect and ±100 for the full control effect; potency is the fitted concentration of half-maximal effect.
SMILES,TDP1 cell noCPT,TDP1 inh,DT40 TDP1 CPT,Gal4-VP16 FLuc,RORg inh
COc1cccc(/C=N/Nc2nc(Nc3ccc([N+](=O)[O-])cc3)nc(N3CCCC3)n2)c1O,5.8µM*,10.0%,8.2µM*,-13.6%,4.47µM*
O=C(CSc1n[nH]c(-c2cccnc2)n1)Nc1ccc([N+](=O)[O-])cc1,-15.8%,10.1%,-1.3%,-11.9%,8.6%
CCOc1ccc(NC(=S)NNC(=S)Nc2cccc(C(F)(F)F)c2)cc1,?,6.3%,?,-18.5%,?
COc1ccc(CC(=S)N2CCOCC2)cc1,18.4µM*,0.0%,?,24.4%,37.3%
COc1ccc(CNC(=O)CCNS(=O)(=O)c2cc(Br)cnc2N)cc1,13µM*,3.9%,20.6µM*,-12.4%,-26.9%
CC(C)(C)c1ccc(Cn2nnc3c(=O)[nH]c(C4CCN(C(=O)c5ccco5)CC4)nc32)cc1,?,7.9%,-20.2%,-2.5%,33.8%
COc1ccccc1N1CCN(Cc2nc(N)nc(Nc3ccc(C)c(Cl)c3)n2)CC1,9.2µM*,13.4%,14.6µM*,1.0%,11.2µM*
CCN1C(=S)N[C@@H](c2cccs2)C(C(=O)OC)=C1C,-17.3%,.,?,20µM*,3.98µM*
O=C1NC(Cc2ccc(O)cc2)c2nc3ccc(Cl)cc3c(=O)n2-c2cc3ccccc3cc21 (configuration not stated),5.17µM*,.,6.51µM*,.,.
CN1CCN(Cc2c(O)ccc3occ(C(=O)c4ccccc4)c23)CC1,-18.5%,5.3%,?,-0.5%[0.365 µM],5.0%
N#Cc1ccc(CSc2nnc(-c3c[nH]c4ccccc34)n2-c2ccccc2)cc1,23.1µM*,7.2%,?,?,12.7%
COc1cccc2cc(C(=O)Nc3ccccc3C)/c(=N/NS(=O)(=O)c3ccccc3)oc12,21.4%,4.6%,-6.0%,1.6%,1.4%
O=C(NCC(c1cccnc1)N1CCc2ccccc2C1)C(=O)Nc1ccccc1F (configuration not stated),20.6µM*,2.6%,14.6µM*,.,.
S=C(Nc1ccc(Cl)cc1)NC1CCCCC1,?,1.2%,?,15.8µM*,3.55µM*
CC(C)(C)c1ccc(NC(=O)COC(=O)c2ccccc2OCC(=O)Nc2ccc(Br)cc2)cc1,?,.,15.8µM*,.,.
Cc1cc(Cl)ccc1OCC(=O)NCCOc1nc(N2CCCCC2)nc(N2CCOCC2)n1,6.51µM*,0.9%,7.31µM*,7.0%,8.9%
COc1ccccc1N1C(=O)c2ccc(C(=O)Nc3ccc(F)cc3)cc2C1=O,-9.1%,.,1.5%,15.8µM*,-40.2%
COc1cccc(C(=O)C[n+]2cccc3cc(OC)ccc32)c1,-25.4%,0.0%,2.4%,.,.
CS(=O)(=O)c1ccc(C(=O)N(CCc2ccccc2)Cc2ccccc2)cc1,-2.5%,2.8%,-22.8%,-0.5%,?
O=C(O)c1ccc2nc(-c3ccccc3)c(-c3ccccc3)nc2c1,15.6%,4.9%,17.1%,-24.3%,?
COCCNC(=O)CN(C(=O)Cn1nnc2ccccc21)c1ccc(F)c(Cl)c1,9.3%,3.6%,2.1%,0.4%,-3.3%
COC(CNC(=O)c1ccc2nc(-c3ccccc3)c(-c3ccccc3)nc2c1)OC,11.6µM*,7.4%,?,-1.2%,22.6%
CSc1nc(N)c(C#N)c(-c2ccc(Cl)cc2)c1C#N,16.4µM*,4.1%,-18.1%,-1.5%,?
Cc1ccc(/C=C/C(=O)Nc2ccccc2C(N)=O)o1,10.3µM*,-1.1%,?,.,.
CC(=O)/C(=N\Nc1ccc(Cl)cc1Cl)Sc1nnc(-c2ccccc2)n1-c1ccccc1,?,-0.6%,?,-24.6%,-26.4%
SMILES,TDP1 cell noCPT,TDP1 inh,DT40 TDP1 CPT,Gal4-VP16 FLuc,RORg inh
CC(C)(C)NC(=S)N/N=C\c1ccc(-c2ccc([N+](=O)[O-])cc2)o1,9.2µM*,.,9.2µM*,?,?
CC(C)COCC(O)CCC(=O)NNC(=S)Nc1ccccc1 (configuration not stated),?,0.0%,?,1µM*,-35.4%[10 µM]
COc1ccc(OC)c(CCNC(=O)c2c(C)nn(-c3ccc(F)cc3)c2-n2cccc2)c1,.,11.3%,.,.,.
Cn1c(SCC(=O)Nc2ccc3nc(SCC(=O)NC4CC4)sc3c2)nnc1-c1ccccc1,?,-4.4%,-3.0%,-20.0%,-21.7%
C=CCOc1ccc(C2/C(=C(\O)c3ccc(F)cc3)C(=O)C(=O)N2CCCN(C)C)cc1 (configuration not stated),-4.7%,-4.2%,-6.3%,-0.8%,-14.4%
CCC(C(=O)NCCC(C)C)n1ccc2cc(S(=O)(=O)N3CCCCC3)ccc21 (configuration not stated),8.2µM*,4.1%,13µM*,?,?
CN1CC(=O)N/C1=N/C(=O)Nc1cccc(Cl)c1,-0.4%,5.7%,-1.7%,-19.3%,?
COc1ccc(Cl)cc1NC(=O)Cn1c(=O)n(Cc2cccs2)c(=O)c2cccnc21,18.4µM*,2.9%,?,.,.
C/C(=N\NC(=O)c1cc(Br)ccc1O)c1cccc(NC(=O)c2ccccc2F)c1,8.4%,5.7%,-0.8%,1.2%,11.2µM*
COc1cc(N)c(C(=O)c2nccc3cc(OC)c(OC)cc23)cc1OC,-19.9%,.,9.8%,-7.6%,-1.0%
CCSc1nnc(NC(=O)CSc2nnc(CNC(=O)c3cc(OC)c(OC)c(OC)c3)o2)s1,-6.1%,4.6%,-2.8%,?,15.8µM*
CCCCC(=O)Nc1sc(C(=O)N(CC)CC)c(C)c1C(=O)OC,18.4µM*,-2.4%,?,-9.6%,1.1%
Cc1c(C(=O)Nc2c(C)n(C)n(-c3ccccc3)c2=O)oc2c(Cl)cccc12,-23.3%,1.5%,-24.8%,-5.2%,-19.1%
CCc1ccccc1NC(=O)C1=CC(c2cccs2)=NS(=O)(=O)N1C,?,.,?,5.8%,-3.3%
CCCNC(=O)Cn1nc(C(F)(F)F)c2c1CCC2,13.8%,.,1.9%,3.1%,-2.0%
Cc1ccc(Nc2c(-c3ccccn3)nc3cc(C)ccn23)cc1,2.91µM*,11.1%,4.61µM*,?,12.6µM*

# High-throughput results as filed in PubChem BioAssay.
